Results on 18 compounds are retold here after PubChem BioAssay (NCI).

Each structure is given as a SMILES string. About 83,000 compounds went through this panel and 20% of them were active in at least one assay; those are over-represented in the sample as a whole.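 Compound tested at a single concentration for 48 hours in 96-well plates; a percent growth value below 10 was scored as active.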 A number with no mark means an inactive call. Calls of active or inactive are those of the source.

Some test systems named below: RPMI-8226 leukemia; OVCAR-8 ovarian; OVCAR-5 ovarian; OVCAR-4 ovarian; SK-OV-3 ovarian; IGROV1 ovarian; OVCAR-3 ovarian; NCI/ADR-RES ovarian; HS 578T breast.
Common to all, as to test: NCI-60 one-dose screen, 48 h (100 = growth as untreated, 0 = no growth, -100 = all killed)
Details in all cases: 10 µM unless noted

Take `O=S(=O)(c1ccc(N/N=C\c2ccccc2)cc1)c1ccc(N/N=C/c2ccccc2)cc1`: the growth in the assay on RPMI-8226 leukemia is 85.6%; with OVCAR-8 ovarian it was 30.3%; with OVCAR-5 ovarian, 84.7%; in the assay with OVCAR-4 ovarian, 44.7%; with SK-OV-3 ovarian, 74%; with IGROV1 ovarian, 72.1%. In addition, the growth in the assay with OVCAR-3 ovarian is 72.2%; in the assay on NCI/ADR-RES ovarian, 53.1%.
`O=C(O)/C=C\C(=O)N1C/C(=C\c2ccccc2Cl)C(=O)/C(=C/c2ccccc2Cl)C1`: the growth with OVCAR-8 ovarian is 4.98% (active); in the assay on OVCAR-5 ovarian, 2.41% (active); with IGROV1 ovarian, 1.94% (active); in the assay on OVCAR-3 ovarian it was -37.7% (active); in the assay on HS 578T breast, 47.1%; with NCI/ADR-RES ovarian, 4.6% (active).
With `C(=N\Nc1ncc(-c2cc3cc4c(cc3o2)OCO4)s1)/c1c[nH]c2ccccc12`, the growth in the assay on RPMI-8226 leukemia was -22.4% (active); in the assay with OVCAR-8 ovarian it was -12.1% (active); in the assay with OVCAR-5 ovarian, 9.56% (active); in the assay on OVCAR-4 ovarian, -12.9% (active); in the assay on IGROV1 ovarian it was -43.8% (active); with OVCAR-3 ovarian it was -44.4% (active). Moreover, the growth was -6.98% (active) with HS 578T breast and 10.7% in the assay on NCI/ADR-RES ovarian.
Regarding `CNC(=O)Nc1ccc(-c2nc(N3CCOCC3)nc3c2cnn3C2CCOCC2)cc1`, the growth in the assay on RPMI-8226 leukemia is 8.13% (active); in the assay on OVCAR-8 ovarian, 0.163% (active); in the assay on OVCAR-5 ovarian it was 1.59% (active); with IGROV1 ovarian, -27.6% (active); in the assay on OVCAR-3 ovarian, 1.45% (active); with HS 578T breast, -24.9% (active). In the assay on NCI/ADR-RES ovarian, the growth is 4.44% (active).
Take `O=C1/C(=C\c2cn(Cc3ccccc3)c3ccc(Br)cc23)c2ccccc2N1c1c(Cl)cccc1Cl`: the growth in the assay with RPMI-8226 leukemia was 104%; in the assay with OVCAR-8 ovarian, 98%; with OVCAR-5 ovarian, 99%; in the assay on OVCAR-4 ovarian it was 91.9%; in the assay on SK-OV-3 ovarian, 101%; with IGROV1 ovarian, 105%. Also, the growth was 119% with OVCAR-3 ovarian, 110% in the assay with HS 578T breast and 98.4% with NCI/ADR-RES ovarian.
Consider `CS(=O)(=O)OCCN(CCOS(C)(=O)=O)c1ccc(/C=N/Nc2ccc([N+](=O)[O-])cc2[N+](=O)[O-])cc1`, for which the growth in the assay with RPMI-8226 leukemia is 82.3%; in the assay with OVCAR-8 ovarian, 76.4%; in the assay on OVCAR-5 ovarian, 97.8%; in the assay with OVCAR-4 ovarian, 93.1%; in the assay on SK-OV-3 ovarian, 101%; in the assay on IGROV1 ovarian, 72%. For the same compound, the results for the growth in the assay with OVCAR-3 ovarian and in the assay with NCI/ADR-RES ovarian were 107% and 73%, respectively.
Take `COc1cc2nnn3c4ncccc4c(N=O)c3c2cc1OC`: the growth in the assay with RPMI-8226 leukemia is -11.8% (active); in the assay with OVCAR-8 ovarian it was 14.3%; in the assay with OVCAR-5 ovarian it was 102%; in the assay on OVCAR-4 ovarian, 50.3%; in the assay on SK-OV-3 ovarian it was 104%; in the assay on OVCAR-3 ovarian, 120%. Also, the growth with HS 578T breast was 116%; with NCI/ADR-RES ovarian, 44.6%.
On to `O=C(Nc1ccc(Cl)cc1)Nc1ccc(Cl)c(Cl)c1`, for which the growth in the assay on RPMI-8226 leukemia is -27.6% (active); in the assay with OVCAR-8 ovarian, 21.2%; in the assay with OVCAR-5 ovarian, 23.9%; in the assay on OVCAR-4 ovarian, 21.8%; with SK-OV-3 ovarian, 20.2%; with IGROV1 ovarian it was 21.5%. Moreover, the growth is -31% (active) with OVCAR-3 ovarian, 33% in the assay on HS 578T breast and -18.8% (active) in the assay with NCI/ADR-RES ovarian.
Turning to `Cn1/c(=N/NC(N)=S)ccc2ccccc21`, the growth in the assay on RPMI-8226 leukemia is 78.2%; with OVCAR-8 ovarian it was 74.6%; in the assay on OVCAR-5 ovarian it was 99%; with OVCAR-4 ovarian it was 93.3%; with SK-OV-3 ovarian, 107%; in the assay with IGROV1 ovarian, 44.7%. Also, the growth is 44.1% with OVCAR-3 ovarian, 103% with HS 578T breast and 77% in the assay on NCI/ADR-RES ovarian.
As to `O=S(=O)(c1cccc(NC2=Nc3cccc4cccc2c34)c1)N1CCCC1`, the growth in the assay on OVCAR-8 ovarian was 83.7%; in the assay on OVCAR-5 ovarian, 100%; in the assay with OVCAR-4 ovarian it was 46.9%; with SK-OV-3 ovarian it was 84.1%; in the assay on IGROV1 ovarian, 80%; in the assay with OVCAR-3 ovarian, 84.3%. For the same compound, the growth is 76.8% in the assay on HS 578T breast and 66% in the assay with NCI/ADR-RES ovarian.
In the case of `COc1ccccc1/C=C1\COc2ccc(-c3ccccc3)cc2C1=O`, the growth in the assay with RPMI-8226 leukemia is -37.3% (active); with OVCAR-8 ovarian it was 36.1%; with OVCAR-5 ovarian it was 104%; in the assay on OVCAR-4 ovarian, 76.1%; in the assay on SK-OV-3 ovarian it was 50.7%; with IGROV1 ovarian it was 56.6%. The growth was -29% (active) in the assay on OVCAR-3 ovarian, 38.9% with HS 578T breast and -45.6% (active) in the assay on NCI/ADR-RES ovarian.
Turning to `O=c1[nH]c2c(s1)CCCC2CN1CCCCC1` (stereo unspecified), the growth in the assay with RPMI-8226 leukemia is 103%; with OVCAR-8 ovarian it was 113%; with OVCAR-5 ovarian, 89.2%; in the assay with OVCAR-4 ovarian, 113%; in the assay with SK-OV-3 ovarian, 86.6%; with IGROV1 ovarian, 120%. Besides, the growth is 111% in the assay on OVCAR-3 ovarian, 105% in the assay with HS 578T breast and 99% with NCI/ADR-RES ovarian.
For `C1=C2CNCC3=Cc4ccc5ccccc5c4OC23Oc2c1ccc1ccccc21`, the growth with RPMI-8226 leukemia was 70.5%; in the assay with OVCAR-8 ovarian, 53.9%; in the assay with OVCAR-5 ovarian it was 70%; in the assay on IGROV1 ovarian, 39.9%; with OVCAR-3 ovarian, -19.1% (active); in the assay with HS 578T breast, 52.5%. In the assay on NCI/ADR-RES ovarian, the growth was -21.4% (active).
Regarding `CCCOc1nc(SCCC)nc2c1cnn2-c1ccccc1`, the growth with OVCAR-8 ovarian is 99.2%; in the assay on OVCAR-5 ovarian it was 89.2%; with OVCAR-4 ovarian it was 99.6%; in the assay with SK-OV-3 ovarian, 106%; in the assay with OVCAR-3 ovarian it was 94.8%; in the assay on HS 578T breast, 126%. Besides, the growth in the assay with NCI/ADR-RES ovarian is 96%.
Regarding `COc1cc(CCNc2nc3cc(N)cc(N)c3nc2-c2ccccc2)cc(OC)c1`, the growth with OVCAR-8 ovarian is -22.2% (active); with OVCAR-5 ovarian it was 13.4%; with OVCAR-4 ovarian, -94.9% (active); in the assay with SK-OV-3 ovarian, 82.3%; in the assay with IGROV1 ovarian, 27.8%; in the assay with OVCAR-3 ovarian it was -66.2% (active). Further, the growth was -70.5% (active) in the assay with HS 578T breast and 39.1% in the assay on NCI/ADR-RES ovarian.
Take `COc1ccc(OC)c(/C=C/[C@H]2O[C@@H](C)[C@H](O)[C@@H]2O)c1`: the growth with OVCAR-8 ovarian was 109%; in the assay on OVCAR-5 ovarian, 112%; with IGROV1 ovarian, 105%; in the assay on OVCAR-3 ovarian, 125%; with HS 578T breast, 111%; in the assay with NCI/ADR-RES ovarian it was 108%.
As to `Cc1[nH]n(-c2cccc(Cl)c2)c(=O)c1/C=C1\C=Nc2ccc(Br)cc21`, the growth was 14.1% with RPMI-8226 leukemia; 9.67% (active) in the assay with OVCAR-8 ovarian; 30.5% with OVCAR-5 ovarian; -89.9% (active) in the assay with OVCAR-4 ovarian; -47.2% (active) in the assay with OVCAR-3 ovarian; 0.668% (active) in the assay on HS 578T breast. Besides, the growth in the assay on NCI/ADR-RES ovarian is 16.3%.
Turning to `COc1ccc(-c2cnnc3c(-c4cccc(C(F)(F)F)c4)cnn23)cc1`, the growth with OVCAR-8 ovarian is 19.6%; in the assay with OVCAR-5 ovarian, 81%; in the assay with OVCAR-4 ovarian, 35.7%; in the assay on SK-OV-3 ovarian, 15.1%; in the assay with IGROV1 ovarian, 64.1%; in the assay on OVCAR-3 ovarian, 26.4%. Moreover, the growth was 20.1% in the assay on HS 578T breast and 60.5% with NCI/ADR-RES ovarian.
